According to PubChem BioAssay:
Unmarked numbers belong to inactive results. No rule for the calls is given here.

target: Pantothenate synthetase (Mycobacterium tuberculosis (strain ATCC 25618 / H37Rv)) (UniProt P9WIL5); assay: Recombinant Mtb pantothenate synthetase (PanC) inhibitors, coupled enzyme, confirmatory (AID 375); settings: coupled enzyme assay; at 10 µM, active compounds read high;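 also: 0% = full reaction with vehicle and 100% = no enzyme background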
Sequence (P9WIL5 whole entry, looked up): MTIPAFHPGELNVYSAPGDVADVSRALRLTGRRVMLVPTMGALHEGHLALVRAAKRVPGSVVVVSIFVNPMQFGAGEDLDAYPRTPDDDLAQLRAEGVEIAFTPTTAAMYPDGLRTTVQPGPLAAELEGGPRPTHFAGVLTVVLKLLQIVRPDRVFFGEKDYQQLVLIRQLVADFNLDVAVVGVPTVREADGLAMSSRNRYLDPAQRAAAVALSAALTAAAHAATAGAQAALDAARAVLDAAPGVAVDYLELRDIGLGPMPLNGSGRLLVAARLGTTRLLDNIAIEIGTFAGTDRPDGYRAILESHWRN

Structure (SMILES)	inhibition [%]
Cc1cc(C)nc(NC(=O)c2c(-c3c(Cl)cccc3Cl)noc2C)n1	2
O=C(CSc1nnnn1-c1ccc2c(c1)OCO2)NCc1cccs1	0
O=C(Cn1nc(-c2ccc3c(c2)OCCO3)ccc1=O)Nc1ccc(N2CCOCC2)cc1	0
Cc1cc(C)c2ccc(N)nc2c1O	0
N#Cc1c(N)n(CCNC(=O)c2cccs2)c2nc3ccccc3nc12	9
C/C=C/Cn1c(SCCCc2ccccc2)nc2c1c(=O)[nH]c(=O)n2C	0
O=C(CC1(O)C(=O)Nc2ccccc21)c1ccc2c(c1)OCO2 (stereo not given)	0
Cc1ccc(-c2cn3cccnc3n2)cc1NC(=O)c1ccc(Br)o1	0
O=C(CCCn1c(=S)[nH]c2ccccc2c1=O)N1CCCCC1	0
Cc1cc(N2CCN(C3CCCC3)CC2)n2c(nc3ccccc32)c1C#N	0
CN(C)c1ccc(NC(=O)Nc2cccc(Cl)c2)cc1	0
CC(C(=O)NCc1cccnc1)N1C(=O)c2ccccc2C1=O (stereo not given)	0
CCOC(=O)Cn1nc(-c2ccc(C)cc2)ccc1=O	0
CC(=O)Nc1ccc(S(=O)(=O)Nc2nc3c(s2)CCCC3)cc1	2
CC(=O)Nc1c(O)n(C)c2ccccc12	2
COc1ccccc1N1C(=O)CCC1(C#N)c1ccccc1 (stereo not given)	0
O=C(CN1C(=O)C2C3C=CC(C3)C2C1=O)NCc1ccc2c(c1)OCO2 (stereo not given)	0
Nc1nnc(SCc2cc3c(cc2Cl)OCO3)s1	7
CCn1cc(C(=O)N=c2sc3ccccc3n2C)c(=O)c2ccc(C)nc21	0
CCSc1oc(-c2ccco2)nc1S(=O)(=O)c1ccccc1	0

Structure (SMILES)	inhibition [%]
CC(=O)c1c(C)[nH]c(C(=O)NCc2cccs2)c1C	0
CN1CCN(Cc2nc3c(c(=O)n(C)c(=O)n3C)n2Cc2ccccc2Cl)CC1	0
CCOc1ccc(N(CC(=O)Nc2cccc(OC)c2)S(=O)(=O)c2c(C)noc2C)cc1	11
O=C(NCCN1CCCCCC1)c1ccc(N2CCCC2=O)cc1	1
COc1ccc(OC)c(C(=O)c2ccc(C(=O)O)cc2)c1	0
CCOC(=O)c1c(C)oc2ccc(NS(=O)(=O)c3ccc4c5c(cccc35)C(=O)N4)cc12	3
O=C(Nc1ccc(Cc2ccncc2)cc1)C1CC1	0
c1cncc(-c2nnc(SCCSc3nnc(-c4cccnc4)o3)o2)c1	0
CN(C)C(=O)N1CCN(C(=O)c2ccco2)CC1	0
CCN(CC)C(=O)C1=C(C)Nc2nnnn2C1c1cccnc1 (stereo not given)	0
COc1cccc(-c2cc(C(=O)N3CCCCCC3)no2)c1	1
Cc1nc2sc(C(c3ccc(Br)cc3)N3CC(C)OC(C)C3)c(O)n2n1 (stereo not given)	0
Cc1c(C(=O)Nc2ccncc2)oc2c1C(=O)CC(C)(C)C2	5
CCCn1c(NCc2cc(C)ccc2O)nc2ccccc21	0
Cn1cc(NC(=O)c2cc(NC(=O)c3cc(NC=O)cn3C)cn2C)cc1C(=O)NCCC(=N)N	10
CCOC(=O)c1nc2sc3c(c2c(=O)[nH]1)CCCC3	0
Cc1cc(C)c2nc(N)sc2c1	0
CCS(=O)(=O)NCCc1cc2c(OC)ccc(OC)c2[nH]c1=O	3
CCOc1ccc(N2CC(C(=O)NCCc3ccc(OC)c(OC)c3)CC2=O)cc1 (stereo not given)	0
COCCn1c(SCC(=O)N2CCc3ccccc32)nc2c(c1=O)SC(C)C2 (stereo not given)	1
